# Test results reported in PubChem BioAssay (NCATS).
# Records with an inconclusive call do not appear. The source made the active and inactive calls. Calls follow the shape of the dose curve; as a rule, active = well fitted cell-killing curve with a large enough effect; inconclusive = small, poorly fitted or top-dose-only effect; inactive = flat fitted curve, though single readings scatter.
# Assay: qHTS of pediatric cancer cell lines to identify multiple opportunities for drug repurposing: Primary screen for BT-37 cells (AID 1347094)
# Conditions: BT-37 viability, CellTiter-Glo luminescence, 48 h; series mostly up to 57.3 µM
# Source text: Drug repurposing or repositioning has been offered as a strategy for drug development in oncology programs. This approach has special potential for childhood cancers and other rare or orphan diseases, where the expected return on new drug development has been a disincentive to pharmaceuticals. […] In this project we exploit the poly-pharmacology of drugs to discover new indications via phenotypic screening of a panel of 19 well-characterized cell lines derived from solid tumors seen in children and adolescents. The goal is to identify approved drugs with previously unrecognized anticancer properties that has the potential to reveal new mechanisms and biological processes involved in carcinogenesis or drug resistance. We employed a titration-based paradigm (quantitative high-throughput screening or qHTS), where all compounds were tested at multiple concentrations for their effect on cell viability. Concentration-response curves (CRCs) were derived directly from the primary screen, and both potency and efficacy values were used to identify compounds with robust bioactivity profiles. We screened the NIH Chemical Genomics Center (NCGC) Pharmaceutical Collection (NPC) and Mechanism Interrogation Plate (MIPE) small molecule collections of approved and investigational compounds against these cell lines; and measured metabolically active cells after 48 hours of compound treatment as a proxy for cell viability. […] Assay Submitter: Nathalia J. Martinez, National Center for Advancing Translational Sciences, National Institutes of Health, Rockville, MD, USA; email: natalia.martinez@nih.gov Shen, M et al. Quantitative high-throughput phenotypic screening of pediatric cancer cell lines identifies multiple opportunities for drug repurposing. Oncotarget 2017 Dec 19;9(4):4758-4772. PMID 29435139.
# The cells were obtained from University of North Carolina (UNC), Pediatric Preclinical Testing Program (PPT), and Coriell Institute (CI). qHTS cell viability assay: Cells were assayed in growth media at a density of 500-1,000 cells/well. Five microliters of cells were dispensed into 1,536-well, white, solid-bottom, TC-treated plates (Greiner Bio One) using a multidrop dispenser and incubated at 37 degrees C, 5% CO2, under a humidified atmosphere for 5 hours. Twenty-three nanoliters of compounds and controls (neutral control DMSO or positive control bortezomib at final concentration of 2.3 µM) were subsequently transferred by Kalypsys pintool. For primary screens, the MIPE collection was tested at 11-point dilutions (final concentrations range from 0.78 nM to 46 µM) and the NPC collection at 8-point dilutions (final concentrations range from 0.59 nM to 46 µM). Compounds tested in follow-up screens were assayed at 11-point dilutions. Cells were incubated for 48 hours, followed by addition of 3 µL of CellTiter-Glo (Promega). After a 15 min incubation at room temperature, samples were analyzed for luminescence intensity using a ViewLux High-throughput CCD imager equipped with clear filters.
row,SMILES,outcome
1,C[N+](C)(C)CC(O)CC(=O)[O-] (stereo not given),inactive
2,O=C(CN1CCNCC1)NC1CCCCC1,inactive
3,Cc1cc(NC(=O)C2=C(O)c3ccccc3S(=O)(=O)N2C)no1,inactive
4,Cc1ccsc1C(=CCCN1CCC[C@@H](C(=O)O)C1)c1sccc1C,inactive
5,C[C@@H]1O[C@@H](OC[C@H]2O[C@@H](Oc3c(-c4ccc(O)c(O)c4)oc4cc(O)cc(O)c4c3=O)[C@H](O)[C@@H](O)[C@@H]2O)[C@H](O)[C@H](O)[C@H]1O,inactive
6,CC(C)c1cc2c(cc1S(=O)(=O)O)[C@@]1(C)CCC[C@@](C)(C(=O)O)[C@@H]1CC2,inactive
7,COc1nccnc1NS(=O)(=O)c1ccc(N)cc1,inactive
8,COC(=O)c1cccnc1,inactive
9,O=C(Cn1ccnc1[N+](=O)[O-])NCCO,inactive
10,CO[C@@]1(NC(=O)C(C(=O)O)c2ccc(O)cc2)C(=O)N2C(C(=O)O)=C(CSc3nnnn3C)CO[C@@H]21 (stereo not given in full),inactive
11,OC(CCN1CCCC1)(c1ccccc1)C1CCCCC1 (stereo not given),inactive
12,CC(=O)[C@@]1(O)CC[C@H]2[C@@H]3C[C@H](C)C4=CC(=O)C=C[C@]4(C)[C@@]3(F)[C@@H](O)C[C@@]21C,inactive
13,CCOC(=O)c1cccnc1,inactive
14,CN1CCCN=C1COC(=O)C(O)(c1ccccc1)C1CCCCC1 (stereo not given),inactive
15,Cc1c(C)c2c(c(C)c1OC(=O)c1cccnc1)CC[C@@](C)(CCC[C@H](C)CCC[C@H](C)CCCC(C)C)O2,inactive
16,O=C(O)CCC(=O)O,inactive
17,CC(=O)N[C@H]1[C@H]([C@H](O)[C@H](O)CO)OC(C(=O)O)=C[C@@H]1N=C(N)N,inactive
18,O=S1(=O)OC(c2ccc(O)cc2)(c2ccc(O)cc2)c2ccccc21,inactive
19,COCC(=O)Nc1c(I)c(C(=O)NCC(O)CO)c(I)c(C(=O)N(C)CC(O)CO)c1I (stereo not given),inactive
20,CNCc1ccccc1,inactive

row,SMILES,outcome
1,CCOC(=O)OC(C)OC(=O)[C@@H]1N2C(=O)[C@@H](NC(=O)[C@H](N)c3ccccc3)[C@H]2SC1(C)C (stereo not given in full),inactive
2,C=CCOc1ccccc1OCC(O)CNC(C)C (stereo not given),inactive
3,O=C(O)CCCCC1CCSS1 (stereo not given),inactive
4,CN(C/C=C/C#CC(C)(C)C)Cc1cccc2ccccc12,inactive
5,Cn1c(=O)c2c(ncn2CCO)n(C)c1=O,inactive
6,CN(C(=O)c1c(O)c2ccccc2n(C)c1=O)c1ccccc1,inactive
7,Cn1c([N+](=O)[O-])cnc1COC(N)=O,inactive
8,C/C(=C(\CCO)SS/C(CCO)=C(\C)N(C=O)Cc1cnc(C)nc1N)N(C=O)Cc1cnc(C)nc1N,inactive
9,CN1C(C)(C)CCCC1(C)C,inactive
10,CCN(CC)C(=O)c1cccc(C)c1,inactive
11,NC(=O)c1ccc([N+](=O)[O-])cc1Cl,inactive
12,O=C(/C=C/c1ccccc1)OCc1ccccc1,inactive
13,COc1cc(O)cc(O)c1,inactive
14,CC(C)(C)C(=O)OCOC(=O)[C@@H]1N2C(=O)[C@@H](NC(=O)[C@H](N)c3ccccc3)[C@H]2SC1(C)C,inactive
15,CC(=O)Nc1ccc(OCCOCCOc2ccc(NC(C)=O)cc2)cc1,inactive
16,CC(C)=CCC[C@@](C)(O)[C@H]1CC=C(C)CC1,inactive
17,CCCCCOC(=O)Nc1nc(=O)n([C@@H]2O[C@H](C)[C@@H](O)[C@H]2O)cc1F,inactive
18,CC1(C)S[C@@H]2[C@H](NC(=O)C(C(=O)O)c3ccccc3)C(=O)N2[C@H]1C(=O)O (stereo not given in full),inactive
19,Cc1c(NC(=O)c2cccnc2)c(=O)n(-c2ccccc2)n1C,inactive
20,CN/C(=C\[N+](=O)[O-])NCCSCc1csc(CN(C)C)n1,inactive
